High-throughput results: PubChem BioAssay, National Center for Advancing Translational Sciences (NCATS)
Luciferase inh = Firefly luciferase inhibition profiling of diverse chemical library using quantitative high-throughput screening | purified P. pyralis luciferase, luminescence, biochemical | Potency, µM (top dose mostly 115 µM), hits mostly inhibitors | hit rate 2.5% among 76,000 | AID 1347043, 2019; note: nearly all actives have a fitted effect of over 65% in size
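Luminescence read by CCD imaging after purified firefly luciferase (10nM final) was added to substrate buffer holding 10uM D-luciferin and 10uM ATP, pH 7.5, pre-dosed with compound.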
HEK293 viab = GF-AFC viability counterscreen for inhibitors of alpha-synuclein gene (SNCA) expression; HEK-293-SNCA-luc viability, GF-AFC fluorescence, 24 h; Potency, µM (top dose mostly 57.1 µM), actives largely listed as cytotoxic; hit rate 0.12% among 150,000; AID 1671193, 2021; note: nearly all actives have a fitted effect of over 30% in size
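HEK-293-SNCA-luc cells (1500/well) plated 24 h, then exposed 24 h to a dilution series; GF-AFC added 30 min at 37C, fluorescence 405/540 nm; normalised to medium-only and DMSO wells, Hill fit.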
SNCA expr inh = Primary qHTS assay for inhibitors of alpha-synuclein gene (SNCA) expression | HEK-293 SNCA-luciferase knock-in, luminescence, 24 h | Potency, µM (titrated, usually from 57.2 µM), actives largely listed as inhibitors | hit rate 0.17% among 140,000 | AID 1671194, 2021; note: nearly all actives have a fitted effect of over 45% in size
NPR1 antag = Natriuretic polypeptide receptor (hNpr1) antagonism - Primary qHTS. Potency, µM (doses to about 46.3 µM), most hits filed as inhibitors. hit rate 1.6% among 76,000. HEK293 hNpr1 GloSensor cGMP, ANP-stimulated luminescence. Atrial natriuretic peptide receptor 1 (Homo sapiens), P16066; calls by dose curve; note: nearly all actives have a fitted effect of over 60% in size
Target sequence (P16066 whole entry, looked up): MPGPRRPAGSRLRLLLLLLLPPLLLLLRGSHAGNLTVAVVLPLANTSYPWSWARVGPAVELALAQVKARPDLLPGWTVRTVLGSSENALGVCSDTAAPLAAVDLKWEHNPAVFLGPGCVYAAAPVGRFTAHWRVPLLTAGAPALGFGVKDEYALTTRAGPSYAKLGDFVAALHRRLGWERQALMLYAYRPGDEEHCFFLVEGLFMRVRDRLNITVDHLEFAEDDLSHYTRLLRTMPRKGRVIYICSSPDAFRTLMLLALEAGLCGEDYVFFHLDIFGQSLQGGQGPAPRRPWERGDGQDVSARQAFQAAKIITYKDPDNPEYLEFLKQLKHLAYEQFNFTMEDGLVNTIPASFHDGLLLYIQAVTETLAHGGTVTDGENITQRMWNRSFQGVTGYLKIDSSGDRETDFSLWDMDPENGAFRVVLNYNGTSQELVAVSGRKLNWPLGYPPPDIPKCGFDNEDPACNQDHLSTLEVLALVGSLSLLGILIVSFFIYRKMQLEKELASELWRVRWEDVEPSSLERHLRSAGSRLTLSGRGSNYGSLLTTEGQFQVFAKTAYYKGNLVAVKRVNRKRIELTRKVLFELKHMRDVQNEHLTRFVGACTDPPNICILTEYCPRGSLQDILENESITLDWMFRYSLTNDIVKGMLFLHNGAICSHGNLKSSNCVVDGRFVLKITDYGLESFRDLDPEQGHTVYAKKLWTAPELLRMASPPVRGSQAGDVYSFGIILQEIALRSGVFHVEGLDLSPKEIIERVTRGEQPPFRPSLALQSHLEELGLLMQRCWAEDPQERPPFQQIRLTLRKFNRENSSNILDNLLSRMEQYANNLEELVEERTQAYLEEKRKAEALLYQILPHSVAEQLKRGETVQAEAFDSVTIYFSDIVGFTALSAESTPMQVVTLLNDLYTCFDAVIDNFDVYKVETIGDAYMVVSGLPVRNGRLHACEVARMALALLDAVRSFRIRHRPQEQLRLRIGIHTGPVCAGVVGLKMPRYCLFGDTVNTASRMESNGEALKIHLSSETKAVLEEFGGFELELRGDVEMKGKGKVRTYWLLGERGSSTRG
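Compound pre-incubated 30 min at room temperature on GloSensor-loaded HEK293 cells stably carrying hNpr1 and the pGS-40F cGMP biosensor. Stimulation uses hNppA at 0.1 nM final; luminescence is taken at baseline and 20 min post-agonist.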
HEK293 tox = Cytotoxic Profiling in HEK 293 Cell Line of Diverse Libraries Using Quantitative High-Throughput Screening | Potency, µM (top dose mostly 115 µM), usual class: inhibitors | AID 1345083, 2018 | hit rate 6.6% among 94,000 | HEK 293 viability, ATP luminescence (CellTiter-Glo), 48-72 h; note: nearly all actives have a fitted effect of over 60% in size
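Cells seeded first (HEK 293, 250 cells/well), then compound added by pintool. Incubation ran 48 or 72 hr at 37 degree Celsius. CellTiter-Glo was added and luminescence imaged after 10 min at room temperature.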
3T3 cytotox = Cytotoxic Profiling in NIH 3T3 Cell Line of Diverse Libraries Using Quantitative High-Throughput Screening. NIH 3T3 viability, CellTiter-Glo ATP luminescence, 48-72 h. Potency, µM (series often up to 96.7 µM), usual class: inhibitors. hit rate 4.3% among 94,000; note: nearly all actives have a fitted effect of over 55% in size
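Luminescent ATP readout (CellTiter-Glo, 10 min RT) after 48 or 72 hr compound exposure of NIH 3T3 cells seeded at 400 cells/well in 1536-well format; quantitative HTS.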
Of the large screens only hits and unclear results are named; the others gave an inactive call. In the library only some 7.4% were active in any assay of this set; here they are far more common. Unless noted, calls come from the whole dose curve; as a rule, active = well fitted curve in the direction sought with a large enough effect; inconclusive = small, poorly fitted or top-dose-only effect, or another doubt; inactive = no such curve, though single readings can be large; an effect the other way counts as inactive or inconclusive.

CN(C/C=C/c1ccccc1)C(=O)c1ccc(C2CCCNC2)cc1 (stereo not given)	HEK293 tox inconclusive, 3T3 cytotox inconclusive
CC1(c2ccccc2)N(Cc2cccnc2)C(=O)OC12CCN(Cc1ccccc1)CC2 (stereo not given)	HEK293 viab inconclusive, HEK293 tox inconclusive, 3T3 cytotox inconclusive
CC(=O)N1CC2(Cc3ccccc31)CN(C(=O)c1ccccc1C)C2	HEK293 tox inconclusive, 3T3 cytotox inconclusive
COc1cccc(NC(=O)c2ccnc(-c3nnc4ccc(Nc5ccccc5)nn34)c2)c1	HEK293 viab inconclusive, HEK293 tox 40µM, 3T3 cytotox 35µM
CC1=C[C@@H](CN(C)CCC#N)[C@H](C(C)C)C[C@H]1Cc1nnc(-c2ccccc2F)o1	HEK293 viab inconclusive, NPR1 antag inconclusive, HEK293 tox 79µM, 3T3 cytotox inconclusive
COc1cccc(C(=O)NC2CCCN(c3ccnc4ccnn34)C2)c1 (stereo not given)	SNCA expr inh inconclusive, HEK293 tox inconclusive, 3T3 cytotox inconclusive (no result: Luciferase inh, NPR1 antag)
O[C@H]1CC[C@@H](Cc2cc(-c3ccccc3)on2)O[C@@H]1CNC1CCCCC1	HEK293 tox 100µM, 3T3 cytotox inconclusive
O=C(NCC1CCCO1)c1ccnc(-c2nnc3ccc(Nc4ccccc4)nn23)c1 (stereo not given)	HEK293 tox inconclusive, 3T3 cytotox inconclusive
COC[C@@H]1CN(C(=O)Cn2nc(C)cc2C)C[C@H]1c1ccncc1	none
c1ccc(-c2cn3c(n2)CO[C@@H](CNCC2CCCCC2)C3)cc1	HEK293 tox 100µM, 3T3 cytotox 100µM
COCc1ccc2c(c1)c(OC(C)(C)C(=O)NCCN(C)C)nn2Cc1ccccc1	3T3 cytotox 89µM
COc1ncccc1-c1cc(C(=O)N2CCCC(OC)C2)c2c(c1)ncn2C (stereo not given)	3T3 cytotox 89.1µM
CC(C)CN1C(=O)CCc2cc(NC(=O)c3ccc4c(c3)OCO4)ccc21	Luciferase inh inconclusive, HEK293 tox 39.8µM, 3T3 cytotox inconclusive
CCn1c(COc2ccc(C)nc2)nnc1C1CC(N)C1 (stereo not given)	none
COc1nc2nc(CCc3ccccc3)n(C)c2cc1-c1ccc(CO)cc1	Luciferase inh inconclusive, HEK293 tox inconclusive, 3T3 cytotox inconclusive
CCCN1CCCC2(CCN(c3cc(C)c4cccc(OC)c4n3)C2)C1=O (stereo not given)	HEK293 tox inconclusive
COc1cccc(CN2C(=O)OC3(CCN(Cc4ccccn4)CC3)C2(C)c2cccnc2)c1 (stereo not given)	SNCA expr inh inconclusive, 3T3 cytotox inconclusive
Cc1nn2c(c1-c1ccccc1Oc1ccccc1)N([S+](=O)([O-])c1cccnc1)CCC2	HEK293 tox inconclusive, 3T3 cytotox inconclusive
O=C(c1[nH]nc2c1COc1ccccc1-2)N1CCC(Cc2nncn2CC2CC2)CC1	3T3 cytotox 40µM
O=C(Nc1cccc(C(F)(F)F)c1)N[C@H]1CO[C@H]2[C@@H]1OC[C@@H]2n1cc(CC2CCCCC2)nn1	NPR1 antag inconclusive, HEK293 tox 40µM, 3T3 cytotox inconclusive
Fc1ccccc1-c1noc(N2CCCCC2)n1	Luciferase inh 1.6µM, NPR1 antag 10µM, HEK293 tox inconclusive, 3T3 cytotox inconclusive
CCCCNC(=O)CC(c1cccc(OC)c1)c1c[nH]c2ccccc12 (stereo not given)	HEK293 tox 79µM, 3T3 cytotox inconclusive
c1cc(-c2ccc(CN3CCC4(CCNCC4)C3)o2)[nH]n1	none
COCc1cc(CN(C)C(=O)CCc2cc3n(n2)CCNC3)[nH]n1	none
Cc1nn(-c2ccccc2)c(Oc2ccccc2)c1CCC(=O)NCC1CCCO1 (stereo not given)	HEK293 tox inconclusive, 3T3 cytotox inconclusive
COC(=O)c1ccc2nc(C[C@@H]3C[C@@H](C(C)C)[C@H](CNCc4ccc(OC)cc4O)C=C3C)[nH]c2c1	HEK293 viab inconclusive, HEK293 tox 20µM, 3T3 cytotox 25µM
O=C(O)c1ccc(CN2CCC[C@H]2c2nc(-c3ccc(F)cn3)no2)cc1	Luciferase inh inconclusive
Cc1ccc(S(=O)(=O)N2CCCC(Cn3c(C4CC4)nc4cccnc43)C2)c(C)c1 (stereo not given)	HEK293 tox 35µM, 3T3 cytotox inconclusive
CC1CCCN(C(=O)CN2CCCc3nc(-c4ccccc4)ncc3C2=O)C1 (stereo not given)	HEK293 tox 79.4µM
COc1ccccc1-n1c(=O)c(C(=O)NCC(F)(F)F)nc2cccnc21	none (no result: Luciferase inh, NPR1 antag)
CCn1ncc(NC(=O)Cn2ncc3cc(-c4cccc(C#N)c4)ccc32)n1	NPR1 antag inconclusive, HEK293 tox 25µM, 3T3 cytotox inconclusive
O=C(C[C@@H]1CCNC[C@@H]1Cc1cc(-c2ccccc2)on1)N1CCc2ccccc2C1	HEK293 tox 40µM, 3T3 cytotox 32µM
COc1ccc(Cn2c(=O)c(C(=O)NCc3ccc4c(c3)OCO4)nc3cccnc32)cc1	HEK293 tox inconclusive, 3T3 cytotox inconclusive (no result: Luciferase inh, NPR1 antag)
FC(F)(F)c1ccc(N2C3CCC2CN(Cc2cccc(-c4cccs4)c2)C3)cc1	3T3 cytotox inconclusive (no result: Luciferase inh, NPR1 antag)
COc1ccccc1-c1ccc2ncc(Nc3ccc4c(c3)OCO4)n2n1	HEK293 tox inconclusive, 3T3 cytotox inconclusive
Cc1nc(-c2ccccc2)n(CC(=O)Nc2ccc(Cl)cc2)c(=O)c1CCO	HEK293 viab inconclusive, HEK293 tox inconclusive
O=C(NCCCN1CCOCC1)c1ccc(-c2ccc(N3CCCCCC3)nc2)cc1	Luciferase inh inconclusive, HEK293 tox 35µM, 3T3 cytotox inconclusive
Cc1ccccc1NC(=O)N1CCC(CCNC(=O)Cc2ccsc2)CC1	none
O=C(NC1CCCN(c2cc(-c3ccc(Cl)cc3)[nH]n2)C1)c1ccc(Br)o1 (stereo not given)	HEK293 viab inconclusive, HEK293 tox 44.7µM, 3T3 cytotox inconclusive
COCCN[C@H]1C[C@@H]2c3[nH]c4ccccc4c3C[C@@H](C(=O)OC)N2[C@H](c2ccccc2)C1	HEK293 viab inconclusive, SNCA expr inh inconclusive, HEK293 tox 40µM, 3T3 cytotox 35µM
O=C(NCC(F)F)C1CCCCN1Cc1ccc(-c2ccsc2)cc1 (stereo not given)	HEK293 tox 40µM, 3T3 cytotox inconclusive (no result: Luciferase inh, NPR1 antag)
COCc1nc(-c2ccc(OC3CCN(C(=O)Cc4c[nH]c5ccccc45)C3)cc2)no1 (stereo not given)	NPR1 antag inconclusive, HEK293 tox 35.5µM, 3T3 cytotox inconclusive
CCc1nc(NC(c2ccccc2)c2ccco2)c2cnn(C)c2n1 (stereo not given)	HEK293 tox 40µM, 3T3 cytotox inconclusive
COc1ccc(F)c(F)c1C(=O)c1cnc(NC2CCN(S(C)(=O)=O)CC2)nc1N	HEK293 viab inconclusive, SNCA expr inh 13.6µM (no result: Luciferase inh, NPR1 antag, HEK293 tox, 3T3 cytotox)
